Sampled rows, rich in hits. Any-hit rate of the full collection: about 2.6%.
Cruzain noTriton: inhibitors of Trypanosoma cruzi cruzain without detergent; AID 1476; Potency, µM, actives largely listed as inhibitors; purified cruzain, Z-FR-AMC fluorescence, no detergent; hit rate 2.3% among 200,000; also: nearly all actives have a fitted effect of over 40% in size
Target sequence (P25779 123-467 limits assumed): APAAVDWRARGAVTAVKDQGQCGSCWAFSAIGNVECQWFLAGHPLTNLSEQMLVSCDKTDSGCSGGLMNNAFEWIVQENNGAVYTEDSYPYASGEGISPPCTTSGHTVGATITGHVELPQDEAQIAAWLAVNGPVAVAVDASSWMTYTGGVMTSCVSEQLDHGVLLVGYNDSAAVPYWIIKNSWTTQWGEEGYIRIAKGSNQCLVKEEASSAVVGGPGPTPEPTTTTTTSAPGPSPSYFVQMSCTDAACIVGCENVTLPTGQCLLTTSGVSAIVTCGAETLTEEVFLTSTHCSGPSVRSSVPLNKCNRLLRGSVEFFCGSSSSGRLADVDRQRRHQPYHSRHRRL
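Detergent-free condition (0.00005% Triton X-100) in acetate buffer pH 5.5 with DTT. 1.5 nM enzyme and compound were pre-mixed 15 min, then 2 uM Z-FR-AMC substrate added; reaction progress from fluorescence change between first and third reads (60 s).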
Cruzain Triton: cruzain (T. cruzi) inhibition with detergent; P25779; Potency, µM, most hits filed as inhibitors; hit rate 0.43% among 200,000; purified cruzain, Z-FR-AMC fluorescence, 0.01% Triton; also: nearly all actives have a fitted effect of over 40% in size
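Detergent-containing arm of a paired screen for aggregation-based inhibition: 0.01% Triton X-100 present. Cruzain at 1.5 nM cleaved 2 uM Z-FR-AMC at pH 5.5 with 5 mM DTT; AMC fluorescence gain over 60 s measured activity.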
Each line names hits and unclear results; the compound was inactive in the other large screens; ! = not active in a repeat. Calls follow the shape of the dose curve; as a rule, active = well fitted curve in the direction sought with a large enough effect; inconclusive = small, poorly fitted or top-dose-only effect, or another doubt; inactive = no such curve, though single readings can be large; an effect the other way counts as inactive or inconclusive.

O=C(/C=C/NNC(=O)c1cccc(Br)c1)c1cccc(Br)c1	Cruzain noTriton 7.94µM
Cc1cccc(C(=O)NC(NC(=S)Nc2ccc(S(N)(=O)=O)cc2)C(Cl)(Cl)Cl)c1 (stereo not drawn)	Cruzain noTriton 25µM, Cruzain Triton 13µM
CCOC(=O)N1CCN(C(=O)CS(=O)(=O)c2cn(Cc3ccccc3Cl)c3ccccc23)CC1	Cruzain noTriton inconclusive
Cc1cc(C)n(-c2nc3ccccc3nc2N2CCN(c3cccc(C)c3C)CC2)n1	none
Cc1cc(=O)n2[nH]c(N)c(N=Nc3ccccc3)c2n1	none
CCOc1ccc(C(=O)Nc2ccc(NC(=O)c3cccs3)cc2)cc1[N+](=O)[O-]	Cruzain noTriton 7.9µM
Cc1ccc(NC(=O)[C@@H](c2ccccc2)N2Cc3ccccc3C2=O)cc1	none
COc1ccc(-c2csc(Nc3cccnc3)n2)cc1OC	none
Cc1csc(NC(=O)c2cc3c(C)nn(Cc4ccccc4Cl)c3s2)n1	Cruzain noTriton 25.1µM
c1ccc2c(c1)[nH]c1ccccc12	none
CNC(=O)c1c(N)sc2c1CCCCC2	none
CCc1ccc(/C=C2\SC(=S)N(CCCC(=O)Nc3ccccn3)C2=O)cc1	none
CC1CCC/C(=N\NC(=S)NCc2ccccc2)C1 (stereo not drawn)	none
COc1ccc(C(=O)N2CC(=O)Nc3ccc(F)cc3C2c2ccc(F)cc2)c(OC)c1 (stereo not drawn)	none
CCN(CC)c1ccc(/C=N/Nc2nc3ccccc3[nH]2)cc1	Cruzain noTriton inconclusive
Cc1cc2oc(=O)c(CC(=O)NCCc3ccccc3)c(C)c2c2occ(C(C)(C)C)c12	Cruzain noTriton inconclusive
CCc1cccc(CC)c1NC(=O)c1ccc2c(c1)CCN2S(=O)(=O)c1ccccc1	none
COc1ccc(OCC(=O)NCc2ccc3c(c2)CCN3C(=O)c2cccc(C)c2)cc1	none
Brc1csc(CN2CCc3nc(Nc4ccccc4)ncc3C2)c1	Cruzain noTriton inconclusive
CC1(C)N=C(N)NC(Nc2cccc(Br)c2)=N1	none
CC(=O)c1sc(NC(=O)c2cc(-c3ccccc3)nn2-c2ccccc2)nc1C	none
C[C@@H]1C(c2ccccc2)=NN(c2ccc(Br)cc2)[C@H]1C(=O)N1CCOC1=O	Cruzain noTriton inconclusive
CC(C)(C)C(=O)Nc1ccc(-c2nc3ccccc3s2)cc1	none
CCc1ccc(OCC(=O)NNC(=O)CSc2ncnc3sc(C)c(C)c23)cc1	Cruzain noTriton 20µM
COP(=O)(OC)c1nc(-c2cccc3ccccc23)oc1NCCc1ccccc1	Cruzain noTriton inconclusive, Cruzain Triton 25µM
O=C(Cn1c(=O)sc2ccccc21)Nc1ccccc1	none
CC1=c2c(oc3cc(O)c(Nc4c(C)cc(O)cc4O)c(C)c23)=CC(=O)C1=Nc1c(C)cc(O)cc1O	none
O=[N+]([O-])c1ccc(N2CCN(S(=O)(=O)c3ccc4ccccc4c3)CC2)cc1NCC1CCCO1 (stereo not drawn)	Cruzain noTriton 16µM
NC(=O)c1c(N)sc2c1CCCCC2	Cruzain noTriton 25µM
CC(=O)c1ccc(-c2cccc(-c3cc(=O)oc4ccc(C(C)(C)C)cc34)c2)cc1	Cruzain noTriton 28.2µM
Cc1ccc(Cn2c(C(=O)Nc3cccc(Cl)c3)cc3sccc32)cc1	Cruzain noTriton 25µM
CCOc1cc(/C=N/NC(N)=S)cc(Br)c1OCc1ccccc1C	Cruzain noTriton 1µM, Cruzain Triton 3.16µM
CC(=O)c1ccc(NS(=O)(=O)c2cnc(N)nc2)cc1	none
CCc1ccc(NC(=O)CSc2nc3n[nH]c(C)c3c(=N)n2-c2cccc(OC)c2)cc1	Cruzain noTriton 12.6µM
Cn1c(=O)c2c(-c3ccccc3)n(CCCO)cc2n(C)c1=O	none
C#CCSC1=C(C#N)C(c2cccs2)C(C(=O)OCC)=C(C)N1 (stereo not drawn)	Cruzain noTriton 20µM
CCn1c(C)cc(/C=C2/NC(=O)N(Cc3ccccc3F)C2=O)c1C	Cruzain noTriton inconclusive
COc1cccc(NC(=O)CSc2cc(C)[nH]c(=O)n2)c1	none
O=C(NCc1ccc2c(c1)CCN2C(=O)c1ccccc1)c1cc2ccccc2[nH]1	Cruzain noTriton inconclusive
Cc1ccc(C(=O)NC(=S)Nc2ccc(NC(=O)c3cccs3)cc2)cc1[N+](=O)[O-]	Cruzain noTriton 10µM
N#C/C(=C/c1cn(Cc2ccccc2Cl)c2ccccc12)C(=O)Nc1cccc(Cl)c1	Cruzain noTriton 3.2µM
COc1ccccc1Nc1nc(-c2c(C)[nH]c3ccccc23)cs1	Cruzain noTriton 25µM
O=C(c1ccco1)N1CCN(c2nc3ccccc3n3nnnc23)CC1	none
O=C(CSc1nnc(-c2c[nH]c3ccccc23)o1)N1c2ccccc2CCc2ccccc21	Cruzain noTriton inconclusive
Cc1ccc(NC(=O)c2ccc3oc(=O)c(S(=O)(=O)c4ccccc4)cc3c2)cc1C	none
CN(C)S(=O)(=O)c1cc(NC(=O)COC(=O)Cc2ccccc2)ccc1Cl	none

Bioassay records: PubChem, National Center for Advancing Translational Sciences (NCATS)
